Source: PubChem BioAssay
BAZ2B block – blocks human BAZ2B. Q9UIF8. AlphaScreen BAZ2B-H3K14Ac peptide displacement. Potency, µM (top dose mostly 114 µM), without a hit: at the highest dose activity change, negative = inhibition, actives largely listed as inhibitors. 4.4% of 360,000 active. AID 504333; note: potency is the fitted concentration of half-maximal effect; % is set by controls: 0 for no effect and ±100 for the full control effect; nearly all actives have a fitted effect of over 60% in size
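AlphaScreen displacement: compounds (up to 110uM) incubated 30 min at room temperature with a preformed 50 nM BAZ2B/50 nM biotinylated H3K14Ac peptide complex in PBS pH 7.4 with Tween-20. Donor and acceptor beads at 10 ug/mL final added, 20 min light-protected before reading.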
JMJD2A Tudor – JMJD2A Tudor domain (human) inhibition; AlphaScreen JMJD2A-Tudor / H3K4me3 peptide binding; 4.4% of 390,000 active; Potency, µM (top dose mostly 114 µM), inactives show at the highest dose activity change, negative = inhibition, usual class: inhibitors; O75164; note: potency is the fitted concentration of half-maximal effect; % is set by controls: 0 for no effect and ±100 for the full control effect; nearly all actives have a fitted effect of over 50% in size
G9a inh – blocks human histone lysine methyltransferase G9a; Q96KQ7; G9a H3K9 monomethylation, AlphaScreen, 2 h; Potency, µM (doses to about 102 µM), for the others: at the highest dose activity, negative = inhibition, most hits filed as inhibitors; 8.8% of 350,000 active; AID 504332; note: potency is the fitted concentration of half-maximal effect; % is set by controls: 0 for no effect and ±100 for the full control effect; nearly all actives have a fitted effect of over 75% in size
Target sequence (Q96KQ7 913-1193 limits assumed): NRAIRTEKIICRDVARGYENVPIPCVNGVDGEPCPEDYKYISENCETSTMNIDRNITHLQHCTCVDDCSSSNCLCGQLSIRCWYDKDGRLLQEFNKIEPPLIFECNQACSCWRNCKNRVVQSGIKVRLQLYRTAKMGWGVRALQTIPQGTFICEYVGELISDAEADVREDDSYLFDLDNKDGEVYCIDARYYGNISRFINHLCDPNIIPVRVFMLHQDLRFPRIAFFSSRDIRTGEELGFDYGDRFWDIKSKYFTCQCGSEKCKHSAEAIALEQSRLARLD
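Readings reflect AlphaScreen signal from monomethyl-H3K9 antibody detection. HMT at 20 nM; substrate b-H3K9 500 nM; cofactor SAM 20 uM; 2 h RT reaction; compounds tested as titrations in qHTS with 15 min preincubation.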
PLK1 PBD block – PLK1 (human) polo-box domain binding inhibition. AID 720504. Plk1 PBD binding of FITC phosphopeptide, fluorescence polarization. Potency, µM, for inactives: max response, negative = inhibition, hits mostly inhibitors. P53350. 2.8% of 360,000 active; note: potency is the fitted concentration of half-maximal effect; series mostly up to about 57 µM; % is set by controls: 0 for no effect and ±100 for the full control effect; nearly all actives have a fitted effect of over 65% in size
HP1b binding inh – blocks HP1-beta chromodomain binding to methylated histone tails | AlphaScreen HP1-beta / biotin-H3K9me3 peptide binding | AID 540317 | 0.56% of 390,000 active | Potency, µM (doses to about 114 µM), for inactives: at the top dose activity change, negative = inhibition, actives largely listed as inhibitors; note: potency is the fitted concentration of half-maximal effect; nearly all actives have a fitted effect of over 70% in size
Target sequence (P83916 whole entry, looked up): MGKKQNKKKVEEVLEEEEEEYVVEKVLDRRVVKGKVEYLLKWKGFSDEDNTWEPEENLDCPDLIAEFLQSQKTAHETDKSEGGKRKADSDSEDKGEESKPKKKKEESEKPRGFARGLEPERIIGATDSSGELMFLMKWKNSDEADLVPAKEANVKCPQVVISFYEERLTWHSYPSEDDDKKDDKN
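AlphaScreen: HP1-beta (50 nM) preformed 30 min with biotin-H3(1-18)K9me3 peptide (50 nM) in PBS pH 7.4, 0.01% Tween-20. Compound added for 30 min at RT, then streptavidin donor/nickel chelate acceptor beads (10 ug/mL) for 30 min.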
PI5P4Ka inh – inhibitors of human PI5P4K alpha; P48426; PI5P4Kalpha enzyme, ADP-Glo luminescence, 60 min; stronger effect = lower value; max response, %; 1.2% of 330,000 active; active = max response of -50% or lower; inconclusive = between -30% and -50%; inactive = -30% or higher; note: value at the top dose of about 77 µM; % is set by controls: 0 for no effect and ±100 for the full control effect
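Reactions run in 0.038 M HEPES pH 7.4, 0.28 mM EGTA, 0.1% CHAPS and 5% DMSO, with PI5P4Kalpha, substrate, compound and 5 microM ATP final, one hour at room temperature. Readout is ADP-Glo luminescence.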
The depositor's hits bear a star; u = inconclusive; x = not tested or not shown; [ ] = remark or other dose. Hits are enriched below; roughly 12% of the tested compounds scored in any of these assays. Unless noted, calls come from the whole dose curve; as a rule, active = well fitted curve in the direction sought with a large enough effect; inconclusive = small, poorly fitted or top-dose-only effect, or another doubt; inactive = no such curve, though single readings can be large; an effect the other way counts as inactive or inconclusive.

SMILES	BAZ2B block	JMJD2A Tudor	G9a inh	PLK1 PBD block	HP1b binding inh	PI5P4Ka inh
CC1(O)CC2CC1C(C(=O)O)C2C(=O)O (stereo not drawn)	x	-19%	x	-2%	11%	16
Cc1nn2c(=O)cc(COC(=O)c3cccc(NC(=O)c4ccc(F)cc4)c3)nc2s1	1%	-18%	1%[59 µM]	x	23%	x
O=C(Nc1ccnn1C1CCN(Cc2ccccc2F)CC1)C1CCCC1	-9%	-23%	-10%[0.501 µM]	1%	10%	-4
COc1ccc(NC(=O)CC(C)n2nc(C)cc2C)cc1Cl (stereo not drawn)	-4%	-19%	5%[59 µM]	x	6%	x
COc1ccc(N2N=NN(C(C)C)C2=C(Cl)c2nnnn2-c2ccc(OC)cc2)cc1	x	-9%	x	u	45%	-6
CCOC(=O)N1CCN(C(=O)C[C@@H]2C[C@@]3(C(=O)OC)CC(C)(C)CC=C3N(Cc3ccc4c(c3)OCO4)C2=O)CC1	x	x	x	-6%	x	5
Cc1cccc(-c2nc3ccccc3c(=O)n2NC(=S)N(C)C)c1	-5%	89µM*	8.9µM*	3µM*	-47%	u
CCCCN(C)CCNC(=O)c1cc2c(=O)n(C)c3ccccc3c2n1C	-18%	-31%	-9%[59 µM]	x	29%	x
O=C1CCCC(O)=C1Sc1ccccc1C(=O)O	79µM*	22µM*	25µM*	21µM*	25µM*	-16
O=C(O)CN1C(=O)C2C3CC(C2C1=O)C1C(c2ccc(Cl)cc2)c2sc(=O)[nH]c2SC31 (stereo not drawn)	-26%	-17%	50µM*	-16%	-1%	0
COc1ccc(-c2nnc(C3CCN(S(=O)(=O)c4ccc(C)c(C)c4)CC3)o2)cc1	-10%	-14%	-12%[59 µM]	x	34%	x
O=C(Cc1ccccc1)Nc1ncccc1Cl	x	-9%	x	-13%	29%	8
COc1ccccc1CNc1cc(-c2ccoc2)ncn1	x	x	1%[0.501 µM]	x	x	x
COc1cccc(-c2cn3c(n2)sc2cc(C(=O)NCc4cccs4)ccc23)c1	-1%	2%	-2%[59 µM]	x	49%	x
CC(C)c1ccc(CN2CCSCC2)cc1	u	2.8µM*	x	1%	u	-8
COc1ccc([N+](=O)[O-])c(O)c1C(C)=O	x	-1%	x	-19%	23%	-10
Nc1nc(Nc2ccccc2)nc2ccccc12	-32%	-6%[57.1 µM]	u	-8%	29%	-22
COc1ccc(S(=O)(=O)Cc2ccc(C(=O)N3CCN(C(=O)c4ccco4)CC3)o2)cc1	-3%	-7%	u	-3%	40%	-5
Cc1[nH]c2ccccc2c1C(=O)COC(=O)C1CC(O)CN1S(=O)(=O)c1ccc(Cl)cc1 (stereo not drawn)	0%	32µM*	-14%[59 µM]	150%	-14%[57 µM]	-27
O=C(O)c1c(Cl)c(Cl)c(Cl)c(Cl)c1-c1c2cc(I)c(=O)c(I)c-2oc2c(I)c(O)c(I)cc12	x	x	1.8µM*	x	x	x
O=C(O)CN1C(=O)/C(=C\C(Br)=C\c2ccccc2)SC1=S	45µM*	u	41%[0.501 µM]	6µM*	u	-28
CCC(C)NC(=O)c1ccc2c(c1)S(=O)(=O)c1ccccc1C2=O (stereo not drawn)	-34%	-13%	20µM*	1%	22%	-4
CN(CC(=O)Nc1ccc(F)cc1)C(=O)COC(=O)C1CCN(c2ccc(C(F)(F)F)cn2)CC1	-5%	-41%	79µM*	1%	30%	11
OC(CNC1CCCc2ccccc21)COc1ccc2ccccc2c1 (stereo not drawn)	u	-100%	10µM*	-7%	u	2
CCn1cc(C(=O)NCCN(C)C)c(=O)c2cc(F)c(N3CCN(C)CC3)cc21	-1%	-9%	50µM*	-11%	5%	5
COc1ccc(NC(=S)Nc2ncccc2C)cc1OC	u	u	22µM*	-29%	u	1
CCN1CCCC1Cn1cnc2c([nH]c3ccc(Cl)cc32)c1=O (stereo not drawn)	-1%	3%	5%[59 µM]	-2%	12%	0
S=c1[nH]nc(-c2ccncc2)n1/N=C/c1cccc(Cl)c1	-34%	11µM*	1µM*	-11%	35%	-11
